Assay results as given in the supplement of paper PMC6555819.

Assays:
Assay in all cases: PBM binding z-score (relative to random genomic background probes); higher = stronger binding; sequences stand for … in GC…GCGATTGACAGCGTAGAATGAAGG
[1] = system: FXR:RXRa (NR concentration 270 nM, RXRa partner concentration 90 nM)
Outline: (§1)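 Binding buffer was PBS pH 7.4 with 2% milk, 0.02% Triton X-100, 1 mM DTT, 0.2 mg/mL BSA and 0.4 mg/ml salmon testes DNA. In it, ligand-free nuclear receptor dimers were incubated 1 h on custom Agilent 4×180K protein-binding microarrays carrying double-stranded probes. Antibodies against each partner (one per run) detected binding, and z-scores were calculated against random background probes after regression normalization of scanned fluorescence.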

[2] = system: LXRa:RXRa (NR concentration 270 nM, RXRa partner concentration 90 nM)
Outline: as §1

[3] = system: LXRa homodimer (NR concentration 270 nM)
Outline: as §1

[4] = system: LXRb:RXRa (NR concentration 270 nM, RXRa partner concentration 90 nM)
Outline: as §1

[5] = system: LXRb homodimer (NR concentration 270 nM)
Outline: as §1

[6] = system: PPARa:RXRa (NR concentration 270 nM, RXRa partner concentration 90 nM)
Outline: as §1

[7] = system: PPARg:RXRa (NR concentration 180 nM, RXRa partner concentration 90 nM)
Outline: as §1

[8] = system: PPARg:RXRa 270nM:90nM, anti-RXR (NR concentration 270 nM, RXRa partner concentration 90 nM)
Outline: as §1

[9] = system: PPARg:RXRa 30nM:10nM, anti-RXR (NR concentration 30 nM, RXRa partner concentration 10 nM)
Outline: as §1

[10] = system: PPARg:RXRa 90nM:30nM, anti-RXR (NR concentration 90 nM, RXRa partner concentration 30 nM)
Outline: as §1

[11] = system: PPARg:RXRa DBDmut IVT, anti-RXR (DBD mutation: RXRa K156A/R161A, NR concentration 270 nM, RXRa partner concentration 90 nM)
Outline: as §1

[12] = system: PPARg:RXRa IVT, anti-PPARg (NR concentration 270 nM, RXRa partner concentration 90 nM)
Outline: as §1

[13] = system: PPARg DBDmut:RXRa IVT, anti-PPARg (DBD mutation: PPARg1 K132A/R137A, NR concentration 270 nM, RXRa partner concentration 90 nM)
Outline: as §1

[14] = system: PPARg DBDmut IVT, anti-PPARg (DBD mutation: PPARg1 K132A/R137A, NR concentration 270 nM)
Outline: as §1

[15] = system: PPARg homodimer (NR concentration 180 nM)
Outline: as §1

[16] = system: PXR:RXRa (NR concentration 270 nM, RXRa partner concentration 90 nM)
Outline: as §1

[17] = system: PXR homodimer (NR concentration 270 nM)
Outline: as §1

[18] = system: RARa:RXR (NR concentration 270 nM, RXRa partner concentration 90 nM)
Outline: as §1

[19] = system: RARa homodimer (NR concentration 270 nM)
Outline: as §1

[20] = system: RARb:RXRa (NR concentration 270 nM, RXRa partner concentration 90 nM)
Outline: as §1

Row | Sequence | PBM binding z-score [1] | PBM binding z-score [2] | PBM binding z-score [3] | PBM binding z-score [4] | PBM binding z-score [5] | PBM binding z-score [6] | PBM binding z-score [7] | PBM binding z-score [8] | PBM binding z-score [9] | PBM binding z-score [10] | PBM binding z-score [11] | PBM binding z-score [12] | PBM binding z-score [13] | PBM binding z-score [14] | PBM binding z-score [15] | PBM binding z-score [16] | PBM binding z-score [17] | PBM binding z-score [18] | PBM binding z-score [19] | PBM binding z-score [20]
1 | TCGAGTAGGTTCGTCGGGGCATTCAGCCAACATA | 0.282 | 0.37 | -0.315 | 0.726 | -0.765 | 0.757 | -0.436 | 0.394 | 0.955 | 0.64 | 0.771 | -0.0233 | -1.34 | -1.13 | -0.174 | 0.391 | -0.361 | 0.296 | -0.807 | 0.556
2 | TCATATAGGTAAAGGTGAAAGTAGAACGATATGA | 1.05 | 1.4 | -0.101 | 1.28 | 0.0204 | 3.29 | 4.62 | 4.54 | 4.45 | 4.86 | 4.02 | 4.56 | 2.33 | 2.14 | 1.55 | 1.08 | -0.104 | 1.42 | 0.341 | 2.02
3 | GATACAGGGTCAGCTATAGGCCAGAGTATGGAAA | 4.11 | 2.57 | -0.223 | 2.13 | -0.306 | 4.24 | 3.43 | 3.17 | 0.857 | 2.08 | 1.05 | 2.31 | 0.261 | 0.123 | 1.68 | 2.14 | -0.0446 | 3.35 | 0.261 | 4.02
4 | TGAATAAGGTTATAAGATCAGGGAACGTTGCAAA | 1.45 | 1.38 | 0.228 | 1.24 | -0.00633 | 2.31 | 0.925 | 1.57 | 1.06 | 1.53 | 0.667 | 1.08 | 1.27 | 0.778 | 0.811 | 0.858 | -0.117 | 1.6 | 0.729 | 1.67
5 | CAAACTAGGTCAAGAAGTCAAAGTCCGCTTCCCG | 3.65 | 2.9 | 0.599 | 1.94 | 0.337 | 4.89 | 7.74 | 6.67 | 4.66 | 6.22 | 7.86 | 8.35 | 2.53 | 3.42 | 2.98 | 1.49 | 0.206 | 2.77 | 0.734 | 4.05
6 | CAAACTAGGTCAAGGGCAAAGTCGGTTTGTGCCA | 3.97 | 3.12 | 0.592 | 2.17 | 0.2 | 5.38 | 9.21 | 8.06 | 6.95 | 8.38 | 8.17 | 8.56 | 2.21 | 2.46 | 3.97 | 2.25 | 0.415 | 2.77 | 0.377 | 4.27
7 | AATACAGGGTCAATAGGCCAGAGTAGGTACGAAT | 6.54 | 5.03 | 0.816 | 3.72 | 0.669 | 5.72 | 6.47 | 5.46 | 2.53 | 4.61 | 2.44 | 4.21 | 1.55 | 0.759 | 2.2 | 2.69 | 0.585 | 3.85 | 0.911 | 4.17
8 | CAAACTAGGTGAAGGTCAAAGTCGGTTTGTGCCA | 4.11 | 4.11 | 2.31 | 3.48 | 0.412 | 5.38 | 7.65 | 6.92 | 5.05 | 6.44 | 8.04 | 8.04 | 2.16 | 0.309 | 2.76 | 3.95 | 0.968 | 4.27 | 0.0969 | 3.87
9 | AGAACGAGGGAAATGAGTTGATAGCACGGGTGGC | -0.469 | -0.525 | -0.561 | -0.828 | -0.449 | -0.481 | 0.813 | -0.497 | -0.0468 | -0.319 | -0.231 | -0.564 | 0.432 | -0.941 | -0.441 | -0.411 | 0.0651 | -0.474 | -0.0061 | -0.45
10 | CATACAGGGTCAGCTAGGCCAGATTAGGGACGGC | 4.11 | 2.99 | -0.059 | 2.4 | 0.391 | 4.38 | 3.11 | 2.96 | 0.713 | 1.62 | 1.11 | 1.98 | 0.335 | -0.106 | 1.45 | 2.26 | -0.138 | 3.04 | 0.588 | 3.91
11 | TCATATAGGTAAAAGGTGAAAGGCGGTGTGGTAA | 1.86 | 1.88 | 0.349 | 1.9 | 0.306 | 5.25 | 9.05 | 8.31 | 8.92 | 9.94 | 5.24 | 5.21 | 3.35 | 1.06 | 2.76 | 1.69 | 0.582 | 2.48 | 1.28 | 1.79
12 | CGAACGAGGGCATGAGTTGATGGCAAATGCCGAT | 0.483 | 0.315 | -0.503 | -0.235 | -0.92 | 1.4 | 1.24 | 1.34 | -0.207 | 0.832 | 3.03 | 2.23 | -0.341 | -0.685 | -0.031 | 0.243 | -0.209 | 0.201 | -1.03 | 1.99
13 | AGAATGAGGTTATACGTAAATCAGGGAAGAAAGT | 2.3 | 1.9 | 0.21 | 1.77 | 0.0752 | 3.24 | 2.5 | 2.79 | 0.991 | 2.07 | 3.33 | 2.28 | 0.904 | 1.57 | 0.789 | 1.18 | 0.834 | 1.77 | 0.337 | 1.59
14 | TGAATGAGGTTATAACATCAGGGAACGTTGCAAA | 1.52 | 1.46 | -0.281 | 1.2 | -0.639 | 2.52 | 1.12 | 1.54 | 0.946 | 1.41 | 0.822 | 1.57 | 1.79 | 0.499 | 0.614 | 0.813 | -0.514 | 1.4 | 0.248 | 1.04
15 | AGAATGAGGTTATCCGTAGATCAGGGAAGAAAGT | 2.59 | 2.06 | -0.212 | 1.57 | -0.253 | 3.44 | 1.63 | 2.05 | 0.418 | 1.32 | 3.68 | 2.42 | 0.156 | 1.03 | 0.547 | 1.17 | 0.231 | 1.76 | 0.02 | 1.66
